Reference: PubChem BioAssay AID1438 (Sanford-Burnham Center for Chemical Genomics, 2008)
The whole screen tested about 2,200 compounds, of which about 45 (2%) were called active. These entries were drawn from the full list. Results with a measured potency or affinity are listed apart. Values without a mark were called inactive. No rule for the calls is given here.

Molecular target: Runt-related transcription factor 1 (Homo sapiens) + Core-binding factor subunit beta (Homo sapiens) (UniProt Q01196+Q13951)
Sequence (Q01196 whole entry, looked up, the tested form may be a part): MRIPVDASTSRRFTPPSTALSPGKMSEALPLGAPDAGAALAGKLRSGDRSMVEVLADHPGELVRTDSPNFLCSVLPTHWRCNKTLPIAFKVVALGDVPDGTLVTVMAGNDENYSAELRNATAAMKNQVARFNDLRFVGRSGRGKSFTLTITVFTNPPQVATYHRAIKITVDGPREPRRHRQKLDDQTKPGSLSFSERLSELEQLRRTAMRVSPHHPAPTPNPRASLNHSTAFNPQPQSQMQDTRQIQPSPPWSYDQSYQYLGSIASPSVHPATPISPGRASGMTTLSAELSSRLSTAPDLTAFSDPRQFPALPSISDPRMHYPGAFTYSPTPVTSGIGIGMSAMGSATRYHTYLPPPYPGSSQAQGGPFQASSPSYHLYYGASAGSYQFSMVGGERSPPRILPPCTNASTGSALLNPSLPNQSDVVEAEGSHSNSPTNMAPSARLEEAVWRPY
Sequence (Q13951 whole entry, looked up, the tested form may be a part): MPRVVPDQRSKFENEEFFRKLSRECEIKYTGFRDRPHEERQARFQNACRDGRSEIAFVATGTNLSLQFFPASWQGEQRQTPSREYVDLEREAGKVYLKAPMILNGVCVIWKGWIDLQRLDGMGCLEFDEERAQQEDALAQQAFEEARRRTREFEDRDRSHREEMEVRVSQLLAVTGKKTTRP
Assay: Runt domain/CBFb-SMMHC interaction disruptors – biochemical, TR-FRET (AID 1438)
Settings: at 20 µM, stronger effect = higher value

Row | Compound | inhibition
1 | Cc1cccc2cc(C#N)c(NCCNS(=O)(=O)c3ccccc3)nc12 | -12.6%
2 | CCc1nnc(NS(=O)(=O)c2ccc(N/C=C/C(=O)c3ccc(OC)cc3)cc2)s1 | -1.7%
3 | COc1cc(/C=C/C(=O)OCC(=O)Nc2ccccc2Sc2ccc(Cl)cc2)ccc1O | 1.1%
4 | COc1ccc(CCn2c(N)c(C(=O)NCc3ccco3)c3nc4ccccc4nc32)cc1 | 46.3%
5 | COc1ccc(N2C3=C(C(=O)CC(C)(C)C3)C(c3ccccc3OC)C3=C2CC(C)(C)CC3=O)cc1 | 2.8%
6 | O=c1cc(-c2ccc(O)cc2)oc2cc(O)c(C3OC(CO)C(O)C(O)C3O)c(O)c12 (stereo not given) | -6.5%
7 | COc1ccc(/C=C2\CCc3c2nc2ccccc2c3C(=O)O)cc1OC | -11.1%
8 | CCC(C)(C)n1nnnc1C(c1cc2cc3c(cc2[nH]c1=O)OCO3)N1CCN(C)CC1 (stereo not given) | 39.5%
9 | Oc1c(C=NCc2ccccc2)sc2ccccc12 | -12.8%
10 | O=C(COC(=O)COc1ccccc1[N+](=O)[O-])NC1CCCC1 | -6%
11 | O=C(O)CSc1c2c(nc3cc(C(=O)N4CCOCC4)ccc13)CCCC2 | -4.9%
12 | CCOC(=O)c1cc2c(=O)n3ccccc3nc2n(Cc2ccccc2)c1=N | 41.8%
13 | CCN1CCc2nc(SCC(=O)Nc3ccc(OC)cc3)c(C#N)cc2C1 | 20.7%
14 | COc1ccc2nc(Nc3sc4c(c3C(N)=O)CCCC4)sc2c1 | 45.1%
15 | COC(=O)Cc1c(C)c2cc(Cl)c(OC(=O)c3ccco3)cc2oc1=O | 19.4%
16 | CCCOc1c(Br)cc(C2C3=C(CCCC3=O)N(CC)C3=C2C(=O)CCC3)cc1OC | -13.6%
17 | O=C(c1cc2ccccc2oc1=O)N1CCN(CCc2ccccc2)CC1 | 55.2% (active)
18 | O=C(Cc1c2ccccc2nc2ccccc12)c1ccccc1 | 48.7%
19 | N#Cc1c(NC(=S)NC(=O)c2ccccc2)sc2c1CCN(CCc1ccccc1)C2 | 52% (active)
20 | COc1nc(N)c(S(=O)(=O)c2ccccc2)cc1C#N | 8.9%
21 | Cn1c(C(=O)NCCC2=CCCCC2)cc2c(=O)n3ccccc3nc21 | 34.3%
22 | COc1ccc(CNC(=O)c2cc3c(=O)n4ccccc4nc3n(Cc3cccnc3)c2=N)cc1 | 29.1%
23 | CCCn1c(=NC(=O)c2c(-c3c(F)cccc3Cl)noc2C)c(C(=O)OCC)cc2c(=O)n3ccccc3nc21 | -16.8%

Row | Compound | inhibition
24 | CCOC(=O)C1=C(CSc2nc3c(cc2C#N)CN(C)CC3)OC(N)=C(C#N)C1c1ccc(F)cc1 (stereo not given) | 22.5%
25 | CCn1c(=N)c(S(=O)(=O)c2ccccc2)cc2c(=O)n3ccccc3nc21 | -19.8%
26 | O=C(c1ccccc1)c1cnc(Nc2ccc(Cl)c(Cl)c2)s1 | 29.7%
27 | COCCCNC(=O)c1cc2c(=O)n3cc(C)ccc3nc2nc1NCC1CCCO1 (stereo not given) | -2.6%
28 | NS(=O)(=O)c1ccc(NC(=O)COC(=O)c2c3c(nc4ccccc24)/C(=C\c2ccc4c(c2)OCO4)CCC3)cc1 | -24.4%
29 | Cc1c2c(n3c(nc4ccccc43)c1C#N)N(CCN(C)C)CC2 | -12.2%
30 | Cn1c(=N)c(S(=O)(=O)c2ccc(F)cc2)cc2c(=O)n3ccccc3nc21 | 47.6%
31 | CCCCn1c2nc3ccccc3nc2c2c(=N)oc(C)nc21 | 36.7%
32 | O=S(=O)(Nc1ccc(-c2nc3cccnc3s2)cc1)c1cccs1 | 29.2%
33 | CCC(C)n1c(=N)c(C#N)cc2c(=O)n3cccc(C)c3nc21 (stereo not given) | -18.9%
34 | Cc1ccccc1OCCn1cc(/C=C(\C#N)C(=O)NCc2ccco2)c2ccccc21 | 20.8%
35 | Cc1cccn2c(=O)c3cc(C#N)c(=NC(=O)c4ccco4)n(Cc4ccco4)c3nc12 | -9.7%
36 | CC(=O)N=c1c(C#N)cc2c(=O)n3ccccc3nc2n1CCCOC(C)C | 7.1%
37 | CCOC(=O)c1sc(-c2ccc(Cl)cc2)nc1O | -7.6%
38 | Cc1cc(O)ccc1N/C=C(\C#N)c1nc2ccccc2o1 | 8%
39 | CNS(=O)(=O)c1ccc2nc(NC(=O)c3ccc(N4C(=O)CCC4=O)cc3)sc2c1 | -3.6%
40 | COc1ccc(OCCn2cc(/C=C(\C#N)C(=O)NCc3ccco3)c3ccccc32)cc1 | -10.8%
41 | CCN(CC)c1ccc2cc(C(=O)Nc3cccnc3N3CCOCC3)c(=O)oc2c1 | -26.6%
42 | CCOC(=O)C1=C(CSc2nc3c(cc2C#N)CN(C)CC3)OC(N)=C(C#N)C1c1ccncc1 (stereo not given) | 35.4%
43 | CCOC(=O)Cc1csc(/N=C/c2c(O)n(-c3ccc(C)c(C)c3)c(=O)c3ccccc23)n1 | 5%
44 | COc1ccc(C2C3=C(CC(C)(C)CC3=O)Nc3c2c(=O)[nH]c2nc(C)nn32)cc1 (stereo not given) | 17.2%
45 | CCCN1C2CCCC1CC(NC(=S)Nc1ccc(OC)cc1)C2 (stereo not given) | -12%
46 | COc1ccc(N2C3=C(C(=O)CC(C)(C)C3)C(c3cnn(C)c3)C3=C2CC(C)(C)CC3=O)cc1 | -7.6%

Row | Compound | inhibition
47 | N=c1c(C(=O)NCc2ccco2)cc2c(=O)n3ccccc3nc2n1Cc1ccccc1 | 65% (active)
48 | CSc1nc(NCCCO)c2c3c(sc2n1)CN(C)CC3 | -10.5%
49 | CN(C)CCNc1c2c(c(C#N)c3nc4ccccc4n13)CCCC2 | 21.3%
50 | CSc1nc(NCC(C)C)c2c3c(sc2n1)CN(C)CC3 | 37.7%
51 | COc1ccccc1NC(=O)c1cc2ccccc2o/c1=N\O | 30.6%
52 | N#Cc1c(N)n(-c2cccc(C(=O)O)c2)c2nc3ccccc3nc12 | -8.2%
53 | COc1cccc(C(=O)Nc2nc3c(s2)CN(C)CC3)c1 | -21%
54 | C=CCn1c(=N)c(C(=O)NCCCOC)cc2c(=O)n3cccc(C)c3nc21 | 2.9%
55 | COC(=O)C1=CN(CC2CCCO2)C=C(C(=O)OC)C1c1ccccc1C(F)(F)F (stereo not given) | 45.6%
56 | N#C/C(=C(/O)CCCl)c1ccccn1 | -8%
57 | CC(=O)N=c1c(C#N)cc2c(=O)n3cccc(C)c3nc2n1Cc1ccco1 | -8.8%
58 | O=c1[nH]c2ccccc2nc1/C=C/c1ccccc1 | -5.7%
59 | Cc1ccccc1Oc1nc2c(C)cccn2c(=O)c1/C=C(\C#N)C(=O)NC1CCS(=O)(=O)C1 (stereo not given) | -12.5%
60 | Cc1cccn2c(=O)c3cc(C(=O)NCc4ccco4)c(=N)n(CCc4ccccc4)c3nc12 | -9.3%
61 | COCCN1C=C(C(=O)OC)C(c2ccccc2C(F)(F)F)C(C(=O)OC)=C1 | 44%
62 | COC(=O)C1C(O)CCC2CN3CCc4c([nH]c5ccccc45)C3CC21 (stereo not given) | -11.7%
63 | N#Cc1c2c(c(Nc3ccccc3)n3c1nc1ccccc13)CCC2 | 33.8%
64 | C=C(C)CNC(=S)Nc1sc2c(c1C(=O)OCC)CC(C)(C)OC2 | -9.8%
65 | CCn1nc(NC(=O)C2CCCO2)c2cc3cccc(C)c3nc21 (stereo not given) | 2.1%
66 | CN(C)c1cccc(C(=O)OCc2cc(=O)oc3cc(O)ccc23)c1 | 47.5%
67 | Cc1cc(N2C(=O)C=CC2=O)c([N+](=O)[O-])cc1C | 52.7% (active)
68 | CCCS(=O)(=O)c1c(S(=O)(=O)CCC)c2c(C)cccn2c1C(=O)N/N=C/c1cc(O)cc(O)c1 | 1.8%
69 | O=C1C2C3C=CC(CO)(O3)C2C(=O)N1c1ccc(-c2ccccc2)cc1 (stereo not given) | 27.4%

Row | Compound | inhibition
70 | C=CCNC(=O)/C(C#N)=C/c1c(N(Cc2ccccc2)Cc2ccccc2)nc2ccccn2c1=O | 19.2%
71 | O=C(O)c1ccc(N=c2oc3cc(O)ccc3cc2C(=O)NCc2ccccc2)cc1 | -1.1%
72 | Cc1cc(=O)oc2c(CN3CC(C)OC(C)C3)c(O)c(Cl)cc12 (stereo not given) | -12.9%
73 | CCOC(=O)c1cc2c(=O)n3ccccc3nc2n(CC2CCCO2)c1=NC(=O)/C=C/c1ccccc1 (stereo not given) | 3.6%
74 | N#Cc1c(NC(=O)CSc2ncc(-c3ccccc3)n2CC2CCCO2)sc2c1CCCC2 (stereo not given) | -3.3%
75 | N#Cc1c(NCCO)nc(NCc2ccccc2)c2c1CCN(Cc1ccccc1)C2 | 48.5%
76 | c1cc2c(cc1-c1csc(NNC3=NCCCCC3)n1)OCCO2 | -4.3%
77 | CC(=O)N=c1c(C#N)cc2c(=O)n3ccccc3nc2n1Cc1ccccc1 | 47.4%
78 | COc1ccc(/C=C2/C(=O)ON=C2c2ccccc2)cc1OC | -3.7%
79 | CCOC(=O)c1cc2c(=O)n3cccc(C)c3nc2n(CC(C)C)c1=NC(=O)c1ccco1 | -5.3%
80 | Cc1cccn2c(=O)c3cc(C(N)=S)c(=N)n(CCCOC(C)C)c3nc12 | 63.5% (active)
81 | COc1ccc(-n2c(N)c(C(=O)NCc3ccco3)c3nc4ccccc4nc32)cc1 | 42.9%
82 | Cc1ccccc1-n1c(=O)c(C#N)cc2c(=O)n3ccccc3nc21 | 23.6%
83 | CCOC(=O)CCc1c(C)c(C#N)c2nc3ccccc3n2c1-n1ccnc1 | -4%
84 | CCOC(=O)c1c(NC(=O)CSc2ncccn2)sc2c1CCN(Cc1ccccc1)C2 | -5.3%
85 | COc1cc(/C=C(\C#N)C(=O)Nc2cccc3ncccc23)cc(OC)c1OC | 18.6%
86 | N=c1c(C(=O)NCc2ccc(F)cc2)cc2c(=O)n3ccccc3nc2n1Cc1cccnc1 | 48.7%
87 | Cc1cccn2c(=O)c3cc(C(=O)NCC4CCCO4)c(=N)n(CCN4CCOCC4)c3nc12 (stereo not given) | 11.3%
88 | CC(=O)N=c1c(C#N)cc2c(=O)n3cccc(C)c3nc2n1CCCOC(C)C | -10.3%
89 | c1ccc(-c2nc(N3CCCCC3)nc3ccccc23)cc1 | 25.8%
90 | CCOC(=O)C1=C(Cc2ccc(C)cc2)C(=O)c2ccccc2C1=O | 45.1%
